Screen size: about 1,200 compounds; fewer than 10 were called active. These entries were drawn from the full list. Potency and affinity values are given separately. Values without a mark were called inactive.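 How the source made its calls: active means inhibition reaching a set limit at one or more tested concentrations; inactive means inhibition under that limit at every dose.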

Drawing on PubChem BioAssay AID1307 (SRMLSC, 2008), this text covers max inhibition for 22 compounds.

The nature of the assay: RAM pathway signaling blockade in S. cerevisiae – dose response (AID 1307).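 Further: 0% = DMSO vehicle wells and 100% = 10 µM 1-NA-PP1 control; higher inhibition means more yeast growth since RAM block rescues cells from 5-FOA.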 Conditions: S. cerevisiae RAM network URA3 reporter, 5-FOA growth OD615, hits give high values, yeast express analog-sensitive mutant Cbk1 kinase; at 100 µM unless noted.
In the case of `Cc1ccc(Cl)cc1N1CCN(S(=O)(=O)c2ccc3[nH]c(=O)c(=O)[nH]c3c2)CC1`, the max inhibition is 4.39%. In the case of `O=C(CCCSc1nc2ccccc2[nH]1)Nc1nnc(-c2ccccc2)o1`, the max inhibition was 1.46% [at 1.563 µM]. With `Cc1cc(NC(=O)COC(=O)C(Nc2ccc(C(F)(F)F)cc2Cl)C(C)C)no1` (configuration not stated) the figure was 3.28% [at 12.5 µM]; with `Cc1ccccc1NC(=O)CCCSc1nc2ccccc2s1`, 1.4% [at 25 µM].

As for `O=C(OC(C(=O)Nc1cccc(C(F)(F)F)c1)c1ccccc1)C1CCCCC1` (configuration not stated), the max inhibition was 3.65% [at 50 µM]. For `C=CCOc1c(Br)cc(CNc2ccc(NC(=O)C(C)C)c(OC)c2)cc1OCC`, the max inhibition is 2.15% [at 3.125 µM]. Regarding `COc1ccccc1-n1c(COc2ccccc2-c2ccccc2)nnc1SCC(=O)c1c(N)n(C)c(=O)n(C)c1=O`, the max inhibition was 11.9%. On to `COc1ccc(Br)cc1C(=O)Nc1ccccc1-c1ccccc1`, for which the max inhibition is 6.2% [at 50 µM]. In the case of `CCCC[C@@H]1C[C@H]1[C@@H](NC(=O)c1ccccc1)c1ccccc1C(F)(F)F`, the max inhibition is 3.06%. With `CCOc1ccccc1NC(=O)C(OC(=O)c1cc(C)oc1C)c1ccccc1` (configuration not stated) the figure was 4.82%. `Cc1ccccc1Oc1ccc(-c2nc(N)nc(N)n2)cc1`: the max inhibition is 3.9%. With `O=S(=O)(c1ccccc1F)N(Cc1ccco1)Cc1nnc(-c2ccccc2Br)o1` the figure was 2.49% [at 1.563 µM]; with `Cc1ccc(C)c(N2CCN(C(=O)c3ccc(Cn4c(=S)[nH]c5ccc(N6CCOCC6)cc5c4=O)cc3)CC2)c1`, 5.67%.

As for `CCOC(=O)C(C)Sc1nc2c(c(-c3cccs3)c1C#N)CCC2` (configuration not stated), the max inhibition is 3.89% [at 50 µM].

For the compound `Cc1ccc(OCc2nnc(SCC(=O)Nc3ccc4c(c3)OCCO4)n2Cc2ccco2)cc1`, the max inhibition is 0.12% [at 0.782 µM].

As to `COC(=O)c1ccc(CSc2nc(-c3ccco3)cc(C(F)(F)F)n2)o1`, the max inhibition is 5.27%.

In the case of `CCCCOc1nc2ccccc2nc1C(C#N)C(=O)NC1CCCCC1` (configuration not stated), the max inhibition is 4.45%. With `COc1ccc(-c2ccc(-c3noc(C4CCCCC4)n3)c(OC)n2)cc1` the figure was 3.89% [at 50 µM]; with `O=C(CSc1nc2ccccc2s1)CSc1nc2ccccc2s1`, 5.31%; with `O=C(Nc1ccccc1Cl)c1cccc(COc2cc(Cl)ccc2Cl)c1`, 2.59%. Take `COc1ccc(Cc2nc(-c3ccc(-n4cccc4)cc3)no2)cc1OC`: the max inhibition is 5.67%. For `CCCCOc1cccc(C(=O)NC(=S)Nc2cccc(C(F)(F)F)c2)c1`, the max inhibition was 4.25%.
